Drawing on PubChem BioAssay (Tox21), this text covers Potency and outcome for nine molecules.

Experiment [1] can be described thus: qHTS assay to identify small molecule agonists of the estrogen receptor alpha (ER-alpha) signaling pathway in the presence of an antagonist - cell viability counter screen (AID 1259386).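 Note: cells exposed to compounds for 22 h at 37 °C before the viability read; nearly all actives have a fitted effect of over 30% in size.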 Note: potency is the fitted concentration of half-maximal effect. Put shortly:
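VM7Luc4E2, stripped-serum pre-culture 5 d; 24hr plating; +ICI-182,780 10.0nM final; cpds 15 conc, 22hr, 37C/5% CO2; CellTiter-Fluor added at 21hr, fluorescence 1hr later.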
On the technique in general: qHTS replaces the single test concentration by a dilution series.

Experiment [2] has as its target Progesterone receptor (Homo sapiens) (UniProt P06401). Kind of experiment: qHTS assay to identify small molecule agonists of the progesterone receptor (PR) signaling pathway (AID 1346784; calls by dose curve; note: nearly all actives have a fitted effect of over 30% in size). In outline:
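Agonist qHTS: compounds pinned onto 3,000 PR-UAS-bla HEK 293T cells per well in charcoal-stripped serum medium, 16hr at 37C, then beta-lactamase activity measured by LiveBLAzer FRET fluorescence after 2 hours at room temperature.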

The nature of experiment [3]: qHTS assay to identify small molecule agonists of the progesterone receptor (PR) signaling pathway - cell viability counter screen (AID 1346799; calls by dose curve; note: nearly all actives have a fitted effect of over 45% in size). In outline:
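Cytotoxicity measured by CellTiter-Glo luminescence (30 min, RT) in the same wells as the PR beta-lactamase agonist read. Those HEK293T cells had 16 h compound treatment at 37 C in 2% charcoal-stripped FBS medium.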

Experiment [4] in a line: qHTS assay to identify small molecule antagonists of the TGF-beta/Smad signaling pathway - cell viability counter screen (AID 1346824). Note: nearly all actives have a fitted effect of over 50% in size. Put shortly:
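Cytotoxicity counter-screen run in the same wells as the beta-lactamase Smad reporter read: CellTiter-Glo luminescence after 30 min at room temperature. HEK 293T SBE-bla cells had 5 hr compound exposure at 37 C with TGF-beta1 (0.25 ng/mL stock).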

A short description of experiment [5]: qHTS assay to identify small molecule agonists of the TGF-beta/Smad signaling pathway - cell viability counter screen (AID 1346829). Note: top concentration of the series differs between compounds; nearly all actives have a fitted effect of over 45% in size. In outline: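 Luminescence from CellTiter-Glo, read after a 30 min room-temperature incubation, gives cell viability of SBE-bla HEK 293T cells treated 5 hr with compounds at 37 C.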
Experiment [6] has as its target Thyrotropin-releasing hormone receptor (Homo sapiens) (UniProt P34981). Kind of experiment: qHTS assay to identify small molecule antagonists of the thyrotropin-releasing hormone receptor (TRHR) signaling pathway (AID 1346877; active = well fitted inhibition curve with a large enough effect in the repeat runs, not every such curve was filed as active; note: potency is the fitted concentration of half-maximal effect). Put shortly: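 Intracellular calcium fluorescence, read kinetically every second over 3 min, reports TRH-evoked signalling in HEK293 cells carrying TRHR. Test compounds were added 5 min ahead of a 1 nM TRH challenge.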

Experiment [7] has the same target. As to the kind of experiment: qHTS assay to identify small molecule agonists of the thyrotropin-releasing hormone receptor (TRHR) signaling pathway (AID 1346891; calls by dose curve; note: series mostly up to about 58 µM). In outline:
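Agonist-mode intracellular calcium readout: kinetic fluorescence over 3 min at 1 s intervals after compound addition to TRHR-HEK293 cells (18 h seeded, 2 h dye-loaded at 37 C). Fifteen concentrations, triplicates.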

Experiment [8] can be described thus: Human pregnane X receptor (PXR) small molecule agonists, qHTS cell viability counter screen (AID 1346977). Note: nearly all actives have a fitted effect of over 50% in size. Put shortly:
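Same-well viability read: CellTiter-Fluor added after 23 hr compound exposure, fluorescence measured 1 hr later. Cells were PXR-Luc HepG2 seeded at 2,000/well in 5% charcoal-stripped FBS medium, rested 5 hr before dosing at 37 C.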

Experiment [9] is described as follows: Caspase-3/7 induction in HepG2 cells by small molecules, qHTS assay (AID 1346978). Note: nearly all actives have a fitted effect of over 15% in size. Put shortly:
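Caspase-3/7 induction was measured by Caspase-Glo 3/7 luminescence (30 min, room temperature) after a 17 hr compound exposure of wild-type HepG2 cells seeded at 2,000 per well and pre-incubated 5 hr.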

The nature of experiment [10]: Caspase-3/7 induction in CHO-K1 cells by small molecules, qHTS cell viability counter screen (AID 1346979). Note: nearly all actives have a fitted effect of over 35% in size. Note: potency is the fitted concentration of half-maximal effect. Put shortly: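 Cytotoxicity counter screen: CellTiter-Fluor added to compound-treated wild-type CHO-K1 cells at 16 h (37C, 5% CO2), fluorescence measured 1 h later; same wells as caspase-3/7 measurement.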
Experiment [11] is described as follows: Caspase-3/7 induction in CHO-K1 cells by small molecules, qHTS assay (AID 1346980). Note: nearly all actives have a fitted effect of over 15% in size. In outline: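 Luminescent Caspase-Glo 3/7 read (30min, room temperature) quantified apoptosis induction. Cells were wild-type CHO-K1, treated with compound for 17hr at 37 C and 5% CO2.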
A short description of experiment [12]: Caspase-3/7 induction in HepG2 cells by small molecules, qHTS cell viability counter screen (AID 1346981). Note: series mostly up to about 92 µM; nearly all actives have a fitted effect of over 30% in size. Put shortly:
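HepG2, WT, 2,000 cells/well; 5 hr pre-incubation 37 C/5% CO2; compound pin-transferred from DMSO; 16 hr exposure; CellTiter-Fluor, 1 hr; fluorescence read.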

In experiment [13] the target is Nuclear receptor subfamily 1 group I member 2 (Homo sapiens) (UniProt O75469). As to the kind of experiment: Human pregnane X receptor (PXR) small molecule agonists, qHTS assay (AID 1346982). Note: nearly all actives have a fitted effect of over 35% in size. Note: potency is the fitted concentration of half-maximal effect. Put shortly:
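Luciferase signal from ONE-Glo (30 min, room temperature) measured activation of hPXR-driven CYP3A4 reporter expression in PXR-Luc HepG2 cells treated with compounds for 24 hr at 37 C.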

Experiment [14] addresses Acetylcholinesterase (Homo sapiens) (UniProt P22303). As to the kind of experiment: Acetylcholinesterase (AChE) small molecule antagonists: colormetric cell-based qHTS assay (AID 1347395; calls by dose curve; note: nearly all actives have a fitted effect of over 30% in size). Put shortly: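 Colorimetric readout: DTNB quantifies thiocholine from acetylthiocholine hydrolysed by endogenous AChE of SH-SY5Y cells (2,000/well, plated overnight). Compound pretreatment 30 min, substrate incubation 90 min, both 37 C.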

The nature of experiment [15]: qHTS assay to identify small molecule agonists of the TGF-beta/Smad signaling pathway (AID 1346859; active = well fitted activation curve with a large enough effect in the signal ratio in the repeat runs, not every such curve was filed as active; the % refers to the signal ratio; note: series mostly up to about 77 µM). Put shortly: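 Fluorescence (ex 405 nm; em 460 and 530 nm) was read 2 h after LiveBLAzer FRET substrate at RT. The preceding compound treatment of overnight-plated SBE-bla HEK293T cells lasted 5 h at 37 C.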
Experiment [16] concerns the target Progesterone receptor (Homo sapiens) (UniProt P06401). As to the kind of experiment: qHTS assay to identify small molecule antagonists of the progesterone receptor (PR) signaling pathway (AID 1346795; active = well fitted inhibition curve with a large enough effect in the signal ratio in the repeat runs, not every such curve was filed as active; the % refers to the signal ratio; note: potency is the fitted concentration of half-maximal effect). In outline: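 Antagonist mode with agonist R5020 at 1 nM final and 16 hr incubation at 37C. Reporter was beta-lactamase driven by UAS in HEK293T (PR-UAS-bla), 2% charcoal-stripped serum; signal from LiveBLAzer FRET substrate, 2 hr at room temperature.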

The nature of experiment [17]: qHTS assay to identify small molecule antagonists of the progesterone receptor (PR) signaling pathway - cell viability counter screen (AID 1346798). Note: series mostly up to about 92 µM; nearly all actives have a fitted effect of over 50% in size. Put shortly:
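Cytotoxicity read as CellTiter-Glo luminescence (30 min, room temperature) in the same wells as the beta-lactamase readout. HEK293T PR-UAS-bla cells in charcoal-stripped 2% FBS received compound and R5020, then 16 h at 37C, 5% CO2.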

Unmarked numbers belong to inactive results. Records with an inconclusive call do not appear. The source made the active and inactive calls. Unless noted, calls come from the whole dose curve; as a rule, active = well fitted curve in the direction sought with a large enough effect in the repeat runs; inconclusive = weak or mixed curves; inactive = no such curve, though single readings can be large; an effect the other way counts as inactive or inconclusive.

Sequence of Progesterone receptor (Homo sapiens) (P06401 whole entry, looked up): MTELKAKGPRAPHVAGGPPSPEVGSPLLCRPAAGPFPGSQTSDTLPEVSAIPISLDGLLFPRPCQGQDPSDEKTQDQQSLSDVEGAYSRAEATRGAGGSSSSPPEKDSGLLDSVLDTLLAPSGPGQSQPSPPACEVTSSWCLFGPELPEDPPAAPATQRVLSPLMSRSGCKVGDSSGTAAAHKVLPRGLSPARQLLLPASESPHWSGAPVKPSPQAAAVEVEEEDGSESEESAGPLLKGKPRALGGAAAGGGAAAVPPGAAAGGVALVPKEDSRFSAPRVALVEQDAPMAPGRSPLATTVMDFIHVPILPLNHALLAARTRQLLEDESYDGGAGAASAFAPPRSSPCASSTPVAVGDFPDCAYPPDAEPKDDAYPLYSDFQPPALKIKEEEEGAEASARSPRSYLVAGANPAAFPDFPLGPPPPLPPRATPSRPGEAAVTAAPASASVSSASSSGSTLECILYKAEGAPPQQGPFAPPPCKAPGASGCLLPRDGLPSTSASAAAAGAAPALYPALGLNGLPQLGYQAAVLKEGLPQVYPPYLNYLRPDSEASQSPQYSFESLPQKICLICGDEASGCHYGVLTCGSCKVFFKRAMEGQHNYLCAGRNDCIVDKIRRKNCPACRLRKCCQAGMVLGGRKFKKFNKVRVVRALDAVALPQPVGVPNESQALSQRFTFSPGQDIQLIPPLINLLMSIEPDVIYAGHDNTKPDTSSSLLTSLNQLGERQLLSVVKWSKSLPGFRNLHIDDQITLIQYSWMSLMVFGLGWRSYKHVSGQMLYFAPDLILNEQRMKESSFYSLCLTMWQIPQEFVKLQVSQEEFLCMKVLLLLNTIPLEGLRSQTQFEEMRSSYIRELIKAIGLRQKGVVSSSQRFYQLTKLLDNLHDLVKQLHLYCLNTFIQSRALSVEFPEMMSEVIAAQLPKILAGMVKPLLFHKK
Sequence of Thyrotropin-releasing hormone receptor (Homo sapiens) (P34981 whole entry, looked up): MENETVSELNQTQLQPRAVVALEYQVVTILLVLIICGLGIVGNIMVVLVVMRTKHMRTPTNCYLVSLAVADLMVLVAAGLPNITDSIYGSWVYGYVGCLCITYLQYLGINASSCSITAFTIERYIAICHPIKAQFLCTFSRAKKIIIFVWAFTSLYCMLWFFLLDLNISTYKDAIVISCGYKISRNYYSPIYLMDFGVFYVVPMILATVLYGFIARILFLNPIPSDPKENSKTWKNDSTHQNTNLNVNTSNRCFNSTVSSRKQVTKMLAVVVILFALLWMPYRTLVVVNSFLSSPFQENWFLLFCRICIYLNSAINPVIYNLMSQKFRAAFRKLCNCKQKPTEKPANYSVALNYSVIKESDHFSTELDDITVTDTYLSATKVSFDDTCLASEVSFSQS
Sequence of Nuclear receptor subfamily 1 group I member 2 (Homo sapiens) (O75469 whole entry, looked up): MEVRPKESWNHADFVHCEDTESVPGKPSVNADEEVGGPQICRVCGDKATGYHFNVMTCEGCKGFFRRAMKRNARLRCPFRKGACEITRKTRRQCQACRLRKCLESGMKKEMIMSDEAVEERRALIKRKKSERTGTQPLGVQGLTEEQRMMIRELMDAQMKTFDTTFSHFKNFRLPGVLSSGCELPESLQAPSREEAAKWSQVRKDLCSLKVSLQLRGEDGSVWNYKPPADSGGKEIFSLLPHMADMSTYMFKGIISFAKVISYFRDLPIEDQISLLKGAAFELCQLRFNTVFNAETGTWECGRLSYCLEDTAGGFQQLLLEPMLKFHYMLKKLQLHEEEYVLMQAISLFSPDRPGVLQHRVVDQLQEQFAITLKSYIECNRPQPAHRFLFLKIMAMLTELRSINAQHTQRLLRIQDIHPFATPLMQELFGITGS
Sequence of Acetylcholinesterase (Homo sapiens) (P22303 whole entry, looked up): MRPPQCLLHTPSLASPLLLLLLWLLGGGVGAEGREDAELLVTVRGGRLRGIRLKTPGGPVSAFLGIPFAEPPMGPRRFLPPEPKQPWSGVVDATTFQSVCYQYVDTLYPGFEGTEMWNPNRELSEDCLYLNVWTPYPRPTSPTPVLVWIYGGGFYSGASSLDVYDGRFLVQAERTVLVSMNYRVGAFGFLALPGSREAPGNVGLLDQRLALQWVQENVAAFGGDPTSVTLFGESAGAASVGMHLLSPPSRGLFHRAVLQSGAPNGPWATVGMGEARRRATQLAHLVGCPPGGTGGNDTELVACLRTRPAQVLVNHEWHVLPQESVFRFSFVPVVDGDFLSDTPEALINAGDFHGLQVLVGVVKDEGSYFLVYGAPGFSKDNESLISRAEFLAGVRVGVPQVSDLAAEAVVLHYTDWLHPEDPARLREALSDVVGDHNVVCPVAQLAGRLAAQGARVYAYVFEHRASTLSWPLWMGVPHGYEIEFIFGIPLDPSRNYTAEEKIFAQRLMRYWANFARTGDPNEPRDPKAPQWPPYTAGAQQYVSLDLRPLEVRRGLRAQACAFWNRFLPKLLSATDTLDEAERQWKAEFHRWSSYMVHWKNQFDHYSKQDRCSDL

In the case of `BrCC(Br)(Br)Br`, the Potency result in experiment [1], in experiment [2], in experiment [3], in [4], in experiment [5] and in experiment [7] was “inactive” in each case. Also, the Potency result in experiment [8], in experiment [9], in [10], in experiment [11], in experiment [12] and in [13] was “inactive” each time. In addition, in experiment [14], the Potency entry is “inactive”. Moreover, the Potency in [6] is 15.7 µM (active).
Take `Cc1c([N+](=O)[O-])c(C)c([N+](=O)[O-])c(C(C)(C)C)c1[N+](=O)[O-]`: the Potency result in experiment [1], in [2], in experiment [4], in experiment [5], in experiment [6] and in [7] was “inactive” in each case. The Potency entry in experiment [8], in experiment [9], in experiment [11], in experiment [12] and in experiment [14] was “inactive” in each case. Also, the outcome in [15] was inactive. Further, the Potency in experiment [13] is 48.6 µM (active).
For `Oc1ccc(Cl)c(Cl)c1`, the Potency result in experiment [1], in experiment [17], in experiment [3], in [4], in experiment [5] and in [6] was “inactive” throughout. Further, the Potency result in experiment [7], in [8], in experiment [9], in experiment [11], in [12] and in [14] was “inactive” in each case. Also, the Potency in experiment [16] is 26.9 µM (active); in experiment [10] it was 67.5 µM (active); in experiment [13] it was 60.2 µM (active). The molecule was classed as inactive in experiment [15].
For `CC(C)Br`, the Potency result in [1], in experiment [2], in experiment [3], in experiment [4], in experiment [5] and in [6] was “inactive” each time. Also, the Potency result in experiment [7], in [8], in experiment [9], in experiment [10], in experiment [11] and in experiment [12] was “inactive” each time. The Potency result in experiment [13] and in experiment [14] was “inactive” each time. The molecule was classed as inactive in experiment [15].
Turning to `CN=C=O`, the Potency entry in experiment [1], in experiment [16], in experiment [17], in [3], in experiment [4] and in [5] was “inactive” each time. Moreover, the Potency entry in experiment [8], in experiment [9], in [11], in experiment [12], in experiment [13] and in [14] was “inactive” each time. In addition, the molecule was called inactive in experiment [15].
For the molecule `CCC1(CC)C(=O)N=C(O)NC1=O`, the Potency entry in [1], in experiment [16], in experiment [17], in experiment [3], in [4] and in experiment [5] was “inactive” throughout. Also, the Potency result in experiment [6], in [7], in [8], in experiment [9], in experiment [10] and in experiment [11] was “inactive” each time. Further, the Potency result in experiment [12] and in experiment [14] was “inactive” throughout. Besides, in experiment [15], the call was inactive.
Consider `Oc1ccc([C@H]2CNCc3c2ccc(O)c3O)cc1O`, for which the Potency in [1] was 26.6 µM (active); in [10] it was 29.8 µM (active). Besides, the Potency result in [16], in [17], in experiment [3], in experiment [4], in experiment [5] and in experiment [6] was “inactive” in each case. Also, the Potency entry in [7], in experiment [9] and in experiment [13] was “inactive” throughout. Besides, the molecule was called inactive in [15].
On to `CCCCC(CC)COC(=O)OOC(C)(C)C` (configuration not stated), for which the Potency entry in [1], in experiment [16], in experiment [17], in experiment [3], in [4] and in experiment [5] was “inactive” in each case. The Potency result in experiment [7], in experiment [8], in experiment [9], in [11], in experiment [12] and in experiment [13] was “inactive” throughout. The Potency result in experiment [14] is “inactive”.
Turning to `CC(=O)O.CC(=O)O.CC(=O)O.CC(=O)O.CC(=O)O.CC(=O)O.CC(=O)O.O.O.[Cr].[Cr].[Cr]`, the Potency entry in experiment [1], in experiment [16], in experiment [17], in experiment [3], in experiment [5] and in experiment [8] was “inactive” in each case. In addition, the Potency entry in [9], in experiment [10], in experiment [11] and in [12] was “inactive” throughout. The outcome in experiment [15] was inactive.
